The nature of assay [1]: Quantitative High-Throughput drug screen in 47 multiple myeloma cell lines against the NCATS MIPE library collection: Karpas417_ECACC cell viability assay (AID 1918961). The note with it: Karpas417 myeloma viability, CellTiter-Glo ATP luminescence, 48 h; viability (% of DMSO): at 45.8 µM (top of the series). The method in brief:
(§1)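 CellTiter-Glo ATP luminescence gave viability after 48 h compound treatment at 37C of 500 multiple myeloma cells per well. Normalisation used DMSO-only wells as 100% and media-only wells as 0% viability; primary qHTS of approved and investigational drugs.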
Background: In ATP-based viability assays light output follows the ATP content of the culture.

Assay [2] can be described thus: Quantitative High-Throughput drug screen in 47 multiple myeloma cell lines against the NCATS MIPE library collection: JIM3_ECACC cell viability assay (AID 1918963; also: nearly all actives have a fitted effect of over 35% in size). In short, it runs like this: (§2)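 Myeloma cells (500 per well) were exposed to MIPE 4.0 compounds by pin transfer and incubated 48 hours at 37C, 5% CO2. Viability was read as ATP by CellTiter-Glo luminescence, normalised to DMSO (100%) and media-only (0%) wells.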

A short description of assay [3]: Quantitative High-Throughput drug screen in 47 multiple myeloma cell lines against the NCATS MIPE library collection: JIM1_ECACC cell viability assay (AID 1918964). The method in brief:
as §1

Assay [4] can be described thus: Quantitative High-Throughput drug screen in 47 multiple myeloma cell lines against the NCATS MIPE library collection: INA6_PLB cell viability assay (AID 1918965; also: nearly all actives have a fitted effect of over 55% in size). In short, it runs like this: as §1
Assay [5] in a line: Quantitative High-Throughput drug screen in 47 multiple myeloma cell lines against the NCATS MIPE library collection: JJN3_DSMZ cell viability assay (AID 1918966; also: nearly all actives have a fitted effect of over 50% in size). The method in brief: as §1
A short description of assay [6]: Quantitative High-Throughput drug screen in 47 multiple myeloma cell lines against the NCATS MIPE library collection: H1112_PLB cell viability assay (AID 1918967; also: nearly all actives have a fitted effect of over 30% in size). In short, it runs like this:
as §1

A short description of assay [7]: Quantitative High-Throughput drug screen in 47 multiple myeloma cell lines against the NCATS MIPE library collection: Karpas25_ECACC cell viability assay (AID 1918968; also: nearly all actives have a fitted effect of over 35% in size). In short, it runs like this: as §1
Assay [8] in a line: Quantitative High-Throughput drug screen in 47 multiple myeloma cell lines against the NCATS MIPE library collection: KMS27_JCRB cell viability assay (AID 1918970). Also: nearly all actives have a fitted effect of over 30% in size. The note with it: KMS27 myeloma cells, CellTiter-Glo ATP viability, 48 h; viability (% of DMSO): at 45.8 µM (top of the series). The method in brief:
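KMS27_JCRB myeloma cells, 500 per well, exposed 48 h at 37 C, 5% CO2 to MIPE 4.0 compounds. Viability from ATP by CellTiter-Glo luminescence, normalized to DMSO (100%) and medium-only (0%) wells.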

A short description of assay [9]: Quantitative High-Throughput drug screen in 47 multiple myeloma cell lines against the NCATS MIPE library collection: KMS12BM_JCRB cell viability assay (AID 1918971). Also: nearly all actives have a fitted effect of over 35% in size. The method in brief: (§3)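 Relative luminescence from CellTiter-Glo served as the viability signal, referenced to DMSO-treated (100%) and cell-free medium (0%) controls. Treatment lasted 48 hours at 37C with 500 cells per well.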

Assay [10] in a line: Quantitative High-Throughput drug screen in 47 multiple myeloma cell lines against the NCATS MIPE library collection: KMS12PE_JCRB cell viability assay (AID 1918972). Also: nearly all actives have a fitted effect of over 30% in size. In short, it runs like this:
as §1

A short description of assay [11]: Quantitative High-Throughput drug screen in 47 multiple myeloma cell lines against the NCATS MIPE library collection: KMS20_JCRB cell viability assay (AID 1918973). Also: nearly all actives have a fitted effect of over 45% in size. The method in brief: as §1
A short description of assay [12]: Quantitative High-Throughput drug screen in 47 multiple myeloma cell lines against the NCATS MIPE library collection: KMS26_JCRB cell viability assay (AID 1918975). Also: nearly all actives have a fitted effect of over 45% in size. In short, it runs like this: as §3
A short description of assay [13]: Quantitative High-Throughput drug screen in 47 multiple myeloma cell lines against the NCATS MIPE library collection: MMM1_PLB cell viability assay (AID 1918976). Also: nearly all actives have a fitted effect of over 35% in size. The method in brief: (§4)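 ATP-based CellTiter-Glo luminescence after 48 h drug exposure (37 °C, 5% CO2) of 500 myeloma cells per well. DMSO-only wells set 100% viability, media-only wells 0%; MIPE 4.0 library added by pin tool.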

Assay [14] is described as follows: Quantitative High-Throughput drug screen in 47 multiple myeloma cell lines against the NCATS MIPE library collection: MOLP8_DSMZ cell viability assay (AID 1918977). Also: nearly all actives have a fitted effect of over 45% in size. In short, it runs like this: as §4
Assay [15] in a line: Quantitative High-Throughput drug screen in 47 multiple myeloma cell lines against the NCATS MIPE library collection: NCIH929_DSMZ cell viability assay (AID 1918978). Also: nearly all actives have a fitted effect of over 35% in size. In short, it runs like this: as §4
A short description of assay [16]: Quantitative High-Throughput drug screen in 47 multiple myeloma cell lines against the NCATS MIPE library collection: OCIMY1_PLB cell viability assay (AID 1918979). Also: nearly all actives have a fitted effect of over 35% in size. The method in brief:
as §4

Assay [17] can be described thus: Quantitative High-Throughput drug screen in 47 multiple myeloma cell lines against the NCATS MIPE library collection: MM1S_ATCC cell viability assay (AID 1918980). Also: nearly all actives have a fitted effect of over 45% in size. The method in brief: as §4
Assay [18] in a line: Quantitative High-Throughput drug screen in 47 multiple myeloma cell lines against the NCATS MIPE library collection: MM1R_ATCC cell viability assay (AID 1918981). Also: nearly all actives have a fitted effect of over 35% in size. In short, it runs like this: as §4
Assay [19] is described as follows: Quantitative High-Throughput drug screen in 47 multiple myeloma cell lines against the NCATS MIPE library collection: KHM11_PLB cell viability assay (AID 1918962). Also: nearly all actives have a fitted effect of over 35% in size. The method in brief: as §2
A short description of assay [20]: Quantitative High-Throughput drug screen in 47 multiple myeloma cell lines against the NCATS MIPE library collection: KMS21BM_JCRB cell viability assay (AID 1918974). The note with it: ATP luminescence, 48 h; viability: at 45.8 µM (top of the series). In short, it runs like this: as §1

Structures are written as SMILES. Results filed as inconclusive are left out. Active and inactive are the calls of the source. Calls follow the shape of the dose curve; as a rule, active = well fitted curve in the direction sought with a large enough effect; inconclusive = small, poorly fitted or top-dose-only effect, or another doubt; inactive = no such curve, though single readings can be large; an effect the other way counts as inactive or inconclusive.
Potency is read from the fitted curve at half-maximal effect.

In the case of `CCNC(=O)c1cc2c(-c3cc(OCCN4CCCC4)c(Cl)cc3Cl)nc(N)nc2s1`, the Potency in [1] is 0.59 µM (active); in [2], 0.935 µM (active); in [3] it was 0.469 µM (active); in assay [4] it was 0.59 µM (active); in assay [5], 2.35 µM (active); in assay [6] it was 6.62 µM (active). For the same molecule, the Potency in assay [7] was 0.833 µM (active); in assay [8] it was 1.18 µM (active); in assay [9], 1.48 µM (active); in [10], 0.418 µM (active); in [11], 1.66 µM (active); in assay [12], 2.35 µM (active). Moreover, the Potency is 2.96 µM (active) in assay [13]; 0.743 µM (active) in [14]; 0.935 µM (active) in [15]; 3.32 µM (active) in [16]; 1.66 µM (active) in assay [17]; 2.09 µM (active) in [18].

As for `COc1ccc([C@@H]2CNC(=O)C2)cc1OC1CCCC1`, the Potency result in [1], in assay [5], in [16] and in assay [18] was “inactive” throughout. For the same molecule, the Potency in assay [19] is 10.5 µM (active); in [4], 9.35 µM (active); in [6], 2.96 µM (active); in [7] it was 3.32 µM (active); in assay [8], 26.4 µM (active); in assay [11], 3.72 µM (active). Further, the Potency in assay [15] is 4.18 µM (active); in [17], 0.743 µM (active).

Take `CC(C)N1[N]C(=C2C=c3cc(O)ccc3=N2)c2c(N)ncnc21`: the Potency in [1] is 0.0332 µM (active); in assay [2], 0.264 µM (active); in assay [4], 1.18 µM (active); in [5], 0.209 µM (active); in assay [7], 0.235 µM (active); in assay [8] it was 0.209 µM (active). Further, the Potency was 0.166 µM (active) in [9]; 2.35 µM (active) in assay [10]; 0.743 µM (active) in assay [11]; 1.18 µM (active) in assay [12]; 0.0833 µM (active) in [13]; 0.0833 µM (active) in assay [14]. For the same molecule, the Potency in assay [15] is 0.059 µM (active); in [18], 0.418 µM (active).

On to `CC(O)(C#Cc1ccc2c(c1)N(c1nc(N)ncc1Cl)CC2)c1nccs1` (stereo not drawn), for which the Potency in assay [1] was 4.69 µM (active); in assay [4], 8.33 µM (active); in assay [7], 3.72 µM (active); in assay [8], 20.9 µM (active); in assay [10], 13.2 µM (active); in assay [11], 2.64 µM (active). Also, the Potency in [20] was 0.332 µM (active); in [13], 20.9 µM (active); in assay [15], 1.18 µM (active); in assay [16], 14.8 µM (active); in [17], 11.8 µM (active); in [18], 18.7 µM (active).

As for `CN1CCc2c(c3ccccc3n2Cc2ccc(C(=O)NO)cc2)C1`, the Potency is 20.9 µM (active) in assay [1]; 23.5 µM (active) in assay [2]; 4.69 µM (active) in assay [4]; 18.7 µM (active) in [5]; 16.6 µM (active) in assay [6]; 10.5 µM (active) in assay [7]. Moreover, the Potency in assay [9] was 16.6 µM (active); in [12], 20.9 µM (active); in assay [15], 10.5 µM (active); in assay [17] it was 16.6 µM (active); in assay [18], 16.6 µM (active).

With `CCCNC(=O)[C@H]1O[C@H]1C(=O)N[C@H](C(=O)N1CCC[C@@H]1C(=O)OC)C(C)CC` (stereo partly drawn), the Potency in [1] is 2.96 µM (active); in assay [2] it was 16.6 µM (active); in assay [4] it was 16.6 µM (active); in [5] it was 2.96 µM (active); in assay [7], 14.8 µM (active); in [8] it was 5.9 µM (active). Moreover, the Potency in assay [9] is 5.26 µM (active); in assay [10], 6.62 µM (active); in assay [12], 11.8 µM (active); in assay [13] it was 16.6 µM (active); in assay [14], 2.64 µM (active); in [15] it was 4.69 µM (active). Also, the Potency in assay [16] was 5.9 µM (active); in [17], 2.35 µM (active); in assay [18], 2.35 µM (active).

For the molecule `O=c1ccn([C@@H]2O[C@H](CO)[C@H](O)[C@@H]2F)c(=O)[nH]1`, the Potency result in assay [1], in assay [2], in assay [10], in assay [11], in assay [20] and in assay [12] was “inactive” throughout. Moreover, the Potency entry in assay [14], in assay [16] and in [18] was “inactive” each time. For the same molecule, the Potency in [7] was 9.35 µM (active); in [13], 2.64 µM (active); in [15], 11.8 µM (active); in assay [17], 5.26 µM (active).

Consider `CC(=O)O[C@H]1C[C@@H]2CC[C@H]3[C@H]4C[C@H]([N+]5(C)CCCCC5)[C@@H](OC(C)=O)[C@@]4(C)CC[C@@H]3[C@@]2(C)C[C@H]1N1CCCCC1`, for which the Potency result in assay [1], in assay [2], in assay [4], in [6], in assay [7] and in assay [8] was “inactive” throughout. The Potency entry in assay [9], in [10], in assay [12], in [14], in [15] and in [16] was “inactive” throughout. In addition, the Potency entry in [18] is “inactive”. Besides, the Potency in assay [17] is 6.62 µM (active).

`CC(C=CC=C(C)C=CC1=C(C)CCCC1(C)C)=CC=CC=C(C)C=CC=C(C)C=CC1=C(C)CCCC1(C)C`: the Potency was 9.35 µM (active) in assay [1]; 14.8 µM (active) in [5]; 16.6 µM (active) in [7]; 11.8 µM (active) in [8]; 13.2 µM (active) in assay [12]; 14.8 µM (active) in assay [13]. The Potency is 5.9 µM (active) in [17] and 16.6 µM (active) in [18]. Moreover, the Potency result in [2] and in assay [9] was “inactive” each time.

As to `C#C[C@]1(O)CC[C@@H]2[C@@H]3CCc4cc(O)ccc4[C@H]3CC[C@@]21C`, the Potency in assay [1] is 8.33 µM (active); in [2], 20.9 µM (active); in [4] it was 9.35 µM (active); in assay [6], 18.7 µM (active); in [7], 18.7 µM (active); in assay [8], 16.6 µM (active). The Potency is 20.9 µM (active) in assay [9]; 16.6 µM (active) in assay [10]; 14.8 µM (active) in [11]; 3.72 µM (active) in assay [12]; 14.8 µM (active) in [13]; 3.72 µM (active) in assay [15]. The results for the Potency in assay [17] and in [18] were 11.8 µM (active) and 20.9 µM (active), respectively.

Values taken from PubChem BioAssay (NCATS).
